Compounds with a hit are over-represented: about 12% of the library has one in this group of screens.
Pf growth 96h – P. falciparum growth inhibition at 96 hour, primary screen for plastid delayed-death inhibitors; P. falciparum luciferase reporter growth, 96 h; Potency, µM (highest dose often 28.7 µM), inactives show top-dose activity change, negative = inhibition, most hits filed as inhibitors; 320,000 tested, 6.9% active; AID 504834; also: % is scaled to controls: 0 for no effect and ±100 for the full control effect
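P. falciparum expressing integrated firefly luciferase grown in erythrocytes (2% hematocrit, 0.05% parasitemia final) with compounds for 96 hours at 37 C, 5% CO2. Growth inhibition read as loss of luminescence after adding luciferase detection reagent.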
Pf growth 48h – inhibits P. falciparum growth in the first generation, 48 h; P. falciparum luciferase growth in erythrocytes, 48 h; Potency, µM (highest dose often 28.7 µM), for the others: at the top dose activity change, negative = inhibition, hits mostly inhibitors; 310,000 tested, 5.9% active; AID 504832; also: % is scaled to controls: 0 for no effect and ±100 for the full control effect
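Luminescence readout; reporter = integrated firefly luciferase in P. falciparum. RBC culture at 2% hematocrit, 0.1% parasitemia final, 37 C/5% CO2; decreased signal taken as growth inhibition.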
Sm TGR inh – inhibitors of Schistosoma mansoni thioredoxin glutathione reductase | Potency, µM (highest dose often 114 µM), for the others: at the top dose activity change, negative = inhibition, most hits filed as inhibitors | Q962Y6 | 360,000 tested, 3% active | purified TGR, DTNB reduction, TNB absorbance 405 nm; also: % is scaled to controls: 0 for no effect and ±100 for the full control effect; nearly all actives have a fitted effect of over 60% in size
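First, TGR (20 nM dispensed) and NADPH were mixed with compound. Second, a 15 min room-temperature incubation followed. Third, further NADPH and then DTNB were added to start the reaction. Finally, TNB absorbance was monitored kinetically.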
SARS PLpro yeast – blocks SARS-CoV papain-like protease in a yeast assay | AID 485353 | Potency, µM (doses to about 32.9 µM), without a hit: at the highest dose activity, positive = growth rescue, usual class: activators | S. cerevisiae expressing SARS-CoV PLpro, growth rescue | 330,000 tested, 0.19% active; calls by dose curve; also: 0% is about no effect; nearly all actives have a fitted effect of over 55% in size
* marks the source's active call; other numbers are inactive results; ? = inconclusive; / = no result shown. Unless noted, calls follow the shape of the dose curve; as a rule, active = well fitted curve in the direction sought with a large enough effect; inconclusive = small, poorly fitted or top-dose-only effect, or another doubt; inactive = no such curve, though single readings can be large; an effect the other way counts as inactive or inconclusive. Potency is read from the fitted curve at half-maximal effect.

SMILES | Pf growth 96h | Pf growth 48h | Sm TGR inh | SARS PLpro yeast
O=C(N/N=C/c1ccc(Br)o1)c1cc([N+](=O)[O-])cc([N+](=O)[O-])c1 | 21% | -3% | -16% | -1%
Cc1ccc2cc(C#N)c(N3CCCN(C(=O)C4CCCO4)CC3)nc2c1 (stereo unspecified) | ? | 2.9µM* | -22% | -1%
Cc1noc2ncnc(Sc3c(Cl)cccc3Cl)c12 | 2.3µM* | / | -14% | -1%
Cc1ccc(N(CC(=O)NC2CCCCC2)C(=O)CNC(=O)c2ccco2)cc1C | -25% | 9% | 3% | 1%
CCC(=O)Oc1ccc(-c2nc3ccccc3c(=O)o2)cc1 | / | / | 9% | /
CCOC(=O)c1cccc(N2C(N)=NC(N)=NC2(C)C)c1 | 8% | ? | 3% | 3%
CN(C)C(=O)c1ccc(S(=O)(=O)NCc2ccccc2Cl)s1 | / | / | 4% | /
CC1=NN(c2ccc(Cl)c(C(=O)O)c2)C(=O)C1 | ? | 4% | -2% | 6%
Cc1nc(-c2ccc(F)cc2)c(CC(=O)N(C)CC(=O)Nc2ccccc2Br)s1 | ? | 13µM* | -26% | -5%
Cc1ccc(C(=O)CSC2=C(C#N)C(c3ccco3)C3=C(CC(C)(C)CC3=O)N2)cc1 (stereo unspecified) | 0% | / | 43% | 3%
Cc1ccccc1Cn1c(-c2cncs2)nc2ccccc21 | 14% | 1.5µM* | 2% | -6%
O=C1c2ccc([N+](=O)[O-])cc2S(=O)(=O)N1Cc1ccccc1 | 35% | 32% | 18µM* | -5%
O=C(CCC1CCCCC1)NNC(=O)c1cnccn1 | ? | 13µM* | 0% | ?
CCN(C[C@H]1N[C@@](C)(C(=O)OC)[C@H]2C(=O)N(C)C(=O)[C@@H]12)C(=O)Nc1ccc(C(F)(F)F)cc1 | / | / | / | -2%
Cc1cccc(C(=O)Nc2c(C(=O)N(C)C)cnn2-c2ccccc2)c1 | 46% | -25% | 5% | 4%
CN(C)S(=O)(=O)Oc1ccsc1C(=O)Nc1cccc(Cl)c1 | ? | 1.7µM* | -7% | -22%
Cc1c(CCNS(=O)(=O)c2ccccc2)sc2nc(-c3ccc(Cl)cc3)nn12 | / | / | 7% | /
Cc1ccc(S(=O)(=O)N2CCN(Cc3cc(C(C)C)ccc3O)CC2)cc1 | 10µM* | 10µM* | -27% | -12%
COc1ccc(OC)c(NC(=O)CCN2CC(C)OC(C)C2)c1 (stereo unspecified) | 1.9µM* | -12% | -2% | -2%
CN(CCOc1ccc(Cl)cc1)C(=O)c1cc(-c2ccco2)nc2ccccc12 | ? | ? | 11µM* | 4%
Cc1ccc(/C(C#N)=C\c2ccc(N3CCOCC3)o2)cc1 | -24% | ? | 3.2µM* | -35%
CN1CCN(c2nc3c(c(=O)[nH]c(=O)n3C)n2CCCSc2ncccn2)CC1 | 13µM* | 0% | 0% | -3%
Cc1ccc(-c2nn(-c3cc(N4CCNCC4)ccc3[N+](=O)[O-])c(=O)c3ccccc23)cc1 | 0% | ? | 17% | 0%
CCN(CC)c1ccc(N=C2C(=O)Nc3ccccc32)cc1 | ? | 3.3µM* | ? | 1%
Cn1nc(-c2ccc(OCC(=O)Nc3ccc(Cl)cc3)cc2)c2ccccc2c1=O | / | / | -7% | /
SMILES | Pf growth 96h | Pf growth 48h | Sm TGR inh | SARS PLpro yeast
O=C(NCCCn1ccnc1)c1ccc2ccccc2c1 | 12µM* | 1% | -15% | 0%
Cc1ccc2cccc(NC(=O)c3ccc(-c4cc(Cl)ccc4Cl)o3)c2n1 | / | / | 2% | /
Cc1cc(C)cc(OCC(=O)Nc2nc3c(s2)CC(C(C)(C)C)CC3)c1 (stereo unspecified) | / | / | 7% | /
COc1ccc(C(=O)N/N=C/c2cc(Br)ccc2O)cc1OC | ? | ? | -12% | 4%
COc1ccc(-n2c(C)c([N+](=O)[O-])c3ccc(O)c(CN(C)C)c32)cc1 | ? | 0.83µM* | -30% | -2%
Cc1ccc(CSCCNC(=O)C2CCN(S(=O)(=O)Cc3ccccc3)CC2)cc1 | / | / | -8% | /
COc1cccc(CNc2nc3c(-c4ccccc4)nnn3c3ccccc23)c1 | / | / | -3% | /
Nc1c(Cl)ncnc1N/N=C/c1ccccn1 | 2.9µM* | 2.1µM* | ? | /
Cc1ccc(-n2nc3c(=O)n(CCCC(=O)NCc4ccc(Cl)cc4)nc(C)c3c2C)cc1 | 2% | ? | -22% | 3%
O=C(NNC(=O)c1c(O)c2ccccc2[nH]c1=O)c1ccccc1Br | 28% | 22% | -13% | -21%
CCCCOc1ccc(-c2nnn(CCC(=O)N3CCOCC3)n2)cc1 | 9.3µM* | 67% | 2% | -2%
Cc1sc(NC(=O)c2ccccc2)c(C(c2ccc(Cl)cc2)N2CCN(CCO)CC2)c1C (stereo unspecified) | 8.3µM* | 8.3µM* | 0% | 1%
O=C(Cn1c2ncccc2c(=O)n1-c1ccccc1)NCc1ccccc1Cl | / | / | 0% | /
COc1cc(OC)cc(-c2c(C#Cc3ccsc3)c3cc(-c4ccc(OC)nc4)ccc3n2C)c1 | ? | ? | 28µM* | 1%
COc1ccc(C(O)(C(C)C)C(CN2CCOCC2)c2ccc(Cl)cc2)cc1 (stereo unspecified) | 0% | 8.3µM* | -14% | -6%
Cc1cccc2cc(CN(CC3CCCO3)C(c3nnnn3Cc3ccco3)C(C)C)c(=O)[nH]c12 (stereo unspecified) | ? | ? | 50µM* | 0%
O=C(O)c1ccc(S(=O)(=O)N[C@@H](Cc2ccc(O)cc2)C(=O)O)cc1 | 3% | 12% | 45µM* | 3%
c1cnc2ccc(C(c3nnnn3C3CCCC3)N3CCN(c4nc5ccccc5s4)CC3)cc2c1 (stereo unspecified) | 1% | 5.2µM* | 36% | 3%
O=c1ccc2[n+]([O-])c3ccc(O)cc3oc-2c1 | 4.7µM* | 1.9µM* | 2.2µM* | -6%
Cc1cn2c(=O)cc(COc3cccc(NC(=O)c4ccccc4Cl)c3)nc2s1 | / | / | -8% | /
CCN(CC)S(=O)(=O)c1ccc(C)c(NC(=O)COc2ccc3c(C)cc(=O)oc3c2)c1 | 14% | 2% | -10% | -1%
COc1ccc(NC(=O)N2CCCC(c3nc(-c4ccc(C(C)C)cc4)no3)C2)cc1 (stereo unspecified) | 8.3µM* | 37% | -3% | -21%
Cc1nn2c(=O)cc(COC(=O)c3cccs3)nc2s1 | / | / | -4% | /
CCc1cccc(C)c1NC(=O)C1=C(C)C(=O)OC12CCC(C)CC2 (stereo unspecified) | / | / | 1% | /
CCn1cnc2c1c(=O)n(CC(=O)Nc1ccc3c(c1)OC(F)(F)O3)c(=O)n2Cc1ccccc1 | / | ? | -7% | -3%
Cc1ccc(NS(=O)(=O)c2ccc(OCC(=O)NCC3CCCO3)cc2)cc1 (stereo unspecified) | 9.3µM* | -1% | 4% | 0%
COC(=O)C1=C(C)N=c2s/c(=C3\C(=O)Nc4ccccc43)c(=O)n2C1c1ccccc1 (stereo unspecified) | 11% | 0% | 50µM* | 12%
